ALDH1A1 inh = inhibitors of human aldehyde dehydrogenase 1A1 | P00352 | Purified ALDH1A1, NADH fluorescence, propionaldehyde substrate | Potency, µM (doses to about 75.3 µM), inactives show at the highest dose activity, negative = inhibition, usual class: inhibitors | actives 7.3% (n = 220,000); active means well fitted inhibition curve with a large enough effect, not every such curve was filed as active; inconclusive means small, poorly fitted or top-dose-only effect, or another doubt; inactive means no such curve, though single readings can be large or run the other way;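 further: potency means the concentration at half of the fitted maximal effect; plate controls were no enzyme wells and a reference inhibitor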
HPGD block = blocks human HPGD enzyme activity. actives 4.3% (n = 150,000). purified HPGD, NADH fluorescence kinetic, PGE2 substrate. P15428. Potency, µM, for inactives: at the top dose activity change, negative = inhibition, hits mostly inhibitors; active means well fitted inhibition curve with a large enough effect, not every such curve was filed as active; inconclusive means small, poorly fitted or top-dose-only effect, or another doubt; inactive means no such curve, though single readings can be large or run the other way; further: potency means the concentration at half of the fitted maximal effect
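20 nM HPGD preincubated 15 min at room temperature with compound in 50 mM Tris-HCl pH 8, 0.01% Tween 20. Started with 1 mM NAD+ and 30 uM prostaglandin E2; NADH fluorescence (360/450 nm) read 5 times over 30-s intervals, last minus first.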
IMPase Li cell = membrane-permeable IMPase blocker, potentiated with lithium; CHO-M1 cells, IP1 TR-FRET (IP-One), carbachol + lithium; Potency, µM (highest dose often 59.4 µM), for the others: top-dose activity, negative = IMPase inhibition, hits mostly inhibitors; actives 0.35% (n = 210,000);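 further: IP1 builds up when IMPase is blocked and the TR-FRET signal falls; potency means the concentration at half of the fitted maximal effect; plate controls were basal vehicle for no effect and high inhibitor control for full effect; nearly all actives have a fitted effect of over 50% in size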
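Steps: plate 2000 CHO-M1 cells per well and culture 16–30 h; add compound and lithium; incubate 30 min, 37C; add d2-IP1 tracer and Eu cryptate anti-IP1 antibody in lysis buffer; read after 10 min at room temperature.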
12-hLO inh = 12-hLO (ALOX12) enzyme inhibition | P18054 | purified 12-hLO, xylenol orange hydroperoxide absorbance | Potency, µM (series often up to 57.1 µM), without a hit: top-dose activity change, negative = inhibition, usual class: inhibitors | actives 0.12% (n = 150,000) | AID 1452; further: potency means the concentration at half of the fitted maximal effect; nearly all actives have a fitted effect of over 55% in size
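Purified human 12hLO (150 nM final) was preincubated with compounds for 15 min at room temperature in 25 mM Hepes pH 7.0, 0.01% Triton X-100, then reacted with 40 uM arachidonic acid for 30 min. Hydroperoxide was detected with ferrous iron/xylenol orange.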
NPSR antag = neuropeptide S receptor (human) antagonism, cAMP; Q6W5P4; CHO-NPSR cells, cAMP TR-FRET, antagonist mode; Potency, µM (titrated, usually from 38.3 µM), without a hit: at the highest dose activity change, negative = inhibition, usual class: inhibitors; actives 1% (n = 220,000); AID 1461; further: potency means the concentration at half of the fitted maximal effect; nearly all actives have a fitted effect of over 50% in size
Target sequence (Q6W5P4 whole entry, looked up): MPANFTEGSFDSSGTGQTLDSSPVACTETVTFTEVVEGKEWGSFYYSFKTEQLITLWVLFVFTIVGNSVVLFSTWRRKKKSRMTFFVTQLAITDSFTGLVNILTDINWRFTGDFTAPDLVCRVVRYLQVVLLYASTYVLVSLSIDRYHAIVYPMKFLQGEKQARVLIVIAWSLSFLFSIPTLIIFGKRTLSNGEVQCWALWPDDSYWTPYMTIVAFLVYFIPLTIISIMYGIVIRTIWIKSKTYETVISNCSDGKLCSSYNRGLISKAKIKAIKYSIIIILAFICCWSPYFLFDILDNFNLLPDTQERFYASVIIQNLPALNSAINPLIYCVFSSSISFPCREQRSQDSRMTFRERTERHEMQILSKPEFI
IMPase inh = cell-permeable inhibitors of inositol monophosphatase (IMPase). P97697. CHO-M1 cells, IP1 accumulation, HTRF TR-FRET ratio. inhibition (IP1 accumulation), % at 46.1 µM. 120,000 tested, under 10 active. AID 901; active means well fitted curve in the direction sought with a large enough effect in the signal ratio, not every such curve was filed as active; inconclusive means small, poorly fitted or top-dose-only effect, or a change in a side signal; inactive means no such curve, though single readings can be large or run the other way; the % refers to the signal ratio;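 further: cells stimulated with carbachol in lithium chloride buffer; plate controls were DMSO basal wells for no effect and reference inhibitor wells for full effect; higher means more IMPase inhibition seen as more IP1 and lower FRET ratio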
Target sequence (P97697 whole entry, looked up): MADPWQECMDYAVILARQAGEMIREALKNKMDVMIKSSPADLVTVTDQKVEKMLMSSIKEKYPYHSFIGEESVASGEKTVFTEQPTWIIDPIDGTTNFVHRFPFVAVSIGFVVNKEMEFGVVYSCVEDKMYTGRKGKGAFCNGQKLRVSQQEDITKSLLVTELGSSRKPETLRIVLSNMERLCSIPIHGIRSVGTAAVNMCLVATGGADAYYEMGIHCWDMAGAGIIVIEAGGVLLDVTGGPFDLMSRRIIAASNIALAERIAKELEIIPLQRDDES
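Measured: the HTRF emission ratio (665/620 nm) plus the 620 nm donor channel, each fitted to the Hill equation to give AC50. Cells were CHO-M1 given compounds up to 46 uM and a 30 min carbachol stimulation at 37C.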
* marks the source's active call; other numbers are inactive results; [ ] = another dose, or the depositor's remark. Only some compounds are listed: those with a hit (about 8.9% of all), similar ones and a draw of the others. Unless noted, the call rests on the fitted dose curve; in most records, active means well fitted curve in the direction sought with a large enough effect; inconclusive means small, poorly fitted or top-dose-only effect, or another doubt; inactive means no such curve, though single readings can be large; an effect the other way counts as inactive or inconclusive. Unless noted, on the % scale 0 is the no-effect control and ±100 the full control effect.

What do the screens show for `CCn1nc([N+](=O)[O-])c(C(C#N)c2nc3cc(C(F)(F)F)ccc3s2)c(Cl)c1=O` (stereo not drawn)?
ALDH1A1 inh: 0.4µM*; HPGD block: inconclusive; IMPase Li cell: 34%[38.3 µM]; 12-hLO inh: -23%; NPSR antag: inconclusive; IMPase inh: -6

How did COc1cccc(NC(=O)CN2CCSc3ccccc32)c1 do in these assays?
ALDH1A1 inh: 19µM*; IMPase Li cell: -4%; NPSR antag: -2%

Results for Cc1cc(C)c2cc3c(N)c(C(=O)N4CCc5ccccc5C4)sc3nc2c1 ?
ALDH1A1 inh: 4%; HPGD block: 7.1µM*; IMPase Li cell: 29%[38.3 µM]; 12-hLO inh: -3%; NPSR antag: -15%[46.1 µM]; IMPase inh: 2[1.84 µM]

How did CC(C)N(C)CCOC(=O)c1ccccc1Br do in these assays?
ALDH1A1 inh: 15%; HPGD block: -1%; IMPase Li cell: 9%; 12-hLO inh: -2%; NPSR antag: 13%

What do the screens show for `CC1(C)CC(=O)c2cc3c(nc2C1)CC(C)(C)CC3=O`?
ALDH1A1 inh: 7.1µM*; 12-hLO inh: -4%; NPSR antag: 2%[46.1 µM]; IMPase inh: inconclusive

What do the screens show for `CC(C)Cn1c(=O)c(-[n+]2ccccc2)c([O-])c2ccccc21`?
ALDH1A1 inh: 2.8µM*; IMPase Li cell: -8%; NPSR antag: 24%

What do the screens show for `COc1cc(NC(=O)C2CCN(S(=O)(=O)c3cccnc3)CC2)cc(OC)c1OC`?
ALDH1A1 inh: -5%; HPGD block: -6%; IMPase Li cell: -17%[38.3 µM]; 12-hLO inh: -6%; NPSR antag: -16%[46.1 µM]; IMPase inh: 14

What do the screens show for `CCCN1CC=C2C(C#N)=C(N)C(C#N)(C#N)C(c3cccc(OC)c3OC)C2C1` (stereo not drawn)?
ALDH1A1 inh: inconclusive; HPGD block: inconclusive; IMPase Li cell: 4%; 12-hLO inh: -1%; NPSR antag: -16%[46.1 µM]; IMPase inh: 7

What do the screens show for `Cc1ccc(C(=O)Nc2cccc(C(F)(F)F)c2)cc1Nc1ncnc2nc[nH]c12`?
NPSR antag: -15%

What do the screens show for `COc1cc(Cl)cc(C2NC(=O)NC(C)=C2C(C)=O)c1OCC(=O)O` (stereo not drawn)?
ALDH1A1 inh: 2.2µM*; HPGD block: -9%; IMPase Li cell: -1%[38.3 µM]; 12-hLO inh: -5%; NPSR antag: -3%[46.1 µM]; IMPase inh: -1

What do the screens show for `COCC(=O)N/N=C/c1ccc(Sc2nc3ccccc3s2)o1`?
ALDH1A1 inh: inconclusive; HPGD block: -27%; IMPase Li cell: -14%[38.3 µM]; 12-hLO inh: 5%; NPSR antag: inconclusive; IMPase inh: 0

What do the screens show for `CCOC(=O)CN1C(=O)N[C@H](c2ccc(Br)cc2)C(C(C)=O)=C1C`?
ALDH1A1 inh: 14µM*; HPGD block: -23%; IMPase Li cell: 7%; 12-hLO inh: -6%; NPSR antag: 4%

What do the screens show for `Cc1ccc(C(=O)O)cc1N1C(=O)c2cccc3cc(Br)cc(c23)C1=O`?
ALDH1A1 inh: -1%; HPGD block: -9%; IMPase Li cell: 2.2µM*; 12-hLO inh: -18%; NPSR antag: -11%[46.1 µM]; IMPase inh: inconclusive

How did Cc1ccc(-c2n[nH]c(=S)n2/N=C/c2cccs2)cc1 do in these assays?
ALDH1A1 inh: inconclusive; HPGD block: 13µM*; IMPase Li cell: -3%; 12-hLO inh: -6%; NPSR antag: -23%; IMPase inh: 18

How did O=C(N=Nc1c(O)[nH]c2ccc(Br)cc12)c1ccccc1-n1cccc1 do in these assays?
ALDH1A1 inh: inconclusive; HPGD block: -13%; IMPase Li cell: 38%[38.3 µM]; 12-hLO inh: -8%; NPSR antag: 13µM*; IMPase inh: 0

How did CCCC(=O)NC(=S)Nc1cccc(C(C)=O)c1 do in these assays?
ALDH1A1 inh: -11%; HPGD block: 16µM*; IMPase Li cell: -12%[38.3 µM]; 12-hLO inh: -6%; NPSR antag: -2%[46.1 µM]; IMPase inh: -9

What do the screens show for `CCOC(=O)NC(=O)/C(C#N)=N\Nc1ccc(Cl)cc1`?
ALDH1A1 inh: 3%; HPGD block: -25%; IMPase Li cell: -7%[38.3 µM]; 12-hLO inh: inconclusive; NPSR antag: -13%[46.1 µM]; IMPase inh: 6

What do the screens show for `COc1ccc(C(C)=O)cc1COC(=O)c1ccc2c(c1)OCO2`?
ALDH1A1 inh: 10µM*; HPGD block: -14%; IMPase Li cell: 1%[38.3 µM]; 12-hLO inh: -23%; NPSR antag: -18%[46.1 µM]; IMPase inh: 3

What do the screens show for `CC1(C)Cc2ccccc2-c2nnc(-c3ccccc3)n21`?
ALDH1A1 inh: -1%; HPGD block: -2%; IMPase Li cell: 13%[38.3 µM]; 12-hLO inh: -2%; NPSR antag: -10%[46.1 µM]; IMPase inh: -6

What do the screens show for `COc1ccc(OC)c(CN2CCN(C(=O)c3cccc4ccccc34)CC2)c1`?
ALDH1A1 inh: 25µM*; HPGD block: -13%; IMPase Li cell: 2%[38.3 µM]; 12-hLO inh: -10%; NPSR antag: -20%[46.1 µM]; IMPase inh: 9

What do the screens show for `COc1ccc(-c2nnc3sc(-c4ccccc4OC)nn23)cc1`?
ALDH1A1 inh: -8%; HPGD block: inconclusive; IMPase Li cell: -4%[38.3 µM]; 12-hLO inh: -6%; NPSR antag: -15%[7.67 µM]; IMPase inh: -7

What do the screens show for `CCCS(=O)(=O)C(=C1NCCO1)S(=O)(=O)CCC`?
ALDH1A1 inh: -104%; HPGD block: -14%; IMPase Li cell: -2%[38.3 µM]; 12-hLO inh: 5%; NPSR antag: 19%[46.1 µM]; IMPase inh: -10

What do the screens show for `Cc1ccc(OC(=O)c2sc(Cl)nc2C)cc1C`?
ALDH1A1 inh: 20µM*; HPGD block: -18%; IMPase Li cell: 16%; 12-hLO inh: 1%; NPSR antag: -13%

What do the screens show for `O=C(O)c1cc([N+](=O)[O-])ccc1NCc1ccccc1Cl`?
ALDH1A1 inh: 0%; IMPase Li cell: -1%; NPSR antag: -32%

How did Cc1sc2nc(CN3CCOCC3)nc(NS(=O)(=O)c3ccccc3)c2c1C do in these assays?
ALDH1A1 inh: inconclusive; HPGD block: -12%; IMPase Li cell: -1%[38.3 µM]; 12-hLO inh: 7%; NPSR antag: 4%[46.1 µM]; IMPase inh: -6

Results for O=C(CCN1C(=O)C2CC=C(Cl)CC2C1=O)NCc1ccco1 (stereo not drawn) ?
ALDH1A1 inh: 22µM*; HPGD block: -18%; IMPase Li cell: 28%[38.3 µM]; 12-hLO inh: -4%; NPSR antag: -6%[46.1 µM]; IMPase inh: 8

What do the screens show for `CCN(CC)c1ccc(C(=O)OCC(=O)Nc2cc3oc4ccccc4c3cc2OC)cc1`?
ALDH1A1 inh: 8%; HPGD block: inconclusive; IMPase Li cell: -10%; 12-hLO inh: 0%; NPSR antag: -34%; IMPase inh: -2

From PubChem
